Bioassay records as filed in PubChem BioAssay.
KCNQ2 block: KCNQ2 (rat) channel inhibition; O88943; CHO-K1 KCNQ2, FluxOR thallium flux, 20 min; stronger effect = lower value; B-score at 10 µM; hit rate 1.1% among 310,000;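 active = fluorescence ratio B-score at most minus 3 library SDs, with starting brightness B-score within 2 library SDs, cut at about -5.5 in these data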
KCNQ2 enhance: KCNQ2 (rat) channel potentiation; CHO-K1 KCNQ2, FluxOR thallium flux fluorescence; stronger effect = higher value; B-score at 10 µM; hit rate 0.54% among 310,000; AID 2239;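 active = fluorescence ratio B-score at least 3 SD of library B-scores, with initial fluorescence B-score within 3 of them, cut at about 5.3 in these data; same plate scores as AID 2156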;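 note: B-score of peak minus minimum over baseline fluorescence ratio after K+ and Tl+ stimulus; positive B-score means potentiation of KCNQ2 with more thallium influx and brighter signal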
Kir21 confirm: confirmation of mouse Kir2.1 potassium channel inhibitors. hit rate 41% among 2,300. shares compounds with KCNQ2 enhance. Kir2.1-expressing cells, FluxOR thallium flux fluorescence; stronger effect = lower value. AID 2032. Tl flux remaining, % of negative control (stronger effect = lower value), % at 10 µM;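 active = Primary-screen hit whose thallium flux fell at least 3 control SD below untreated wells in both duplicates, with normal baseline fluorescence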;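 note: 0% = blank wells without stimulus and 100% = stimulated no-compound controls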
HEK293 ctr: alters thallium flux in parental HEK293 cells, Kir2.1 counter-screen; FluxOR thallium flux fluorescence; 0% = unstimulated blank wells; shares compounds with KCNQ2 enhance; FluxOR signal as % of negative control (100 = no effect), % at 10 µM; hit rate 19% among 2,300;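 active = dye signal at least 3 control SD above or below untreated wells in both duplicates, raw fluorescence within 3, either direction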;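 note: percent is based on the flux ratio of peak minus minimum fluorescence over baseline F0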
CHO-K1 Tl ctr: parental CHO-K1 activity in KCNQ2 potentiator counter-screen; activity increase over 3SD of controls, % at 10 µM; shares compounds with KCNQ2 enhance; hit rate 43% among 1,200; parental CHO-K1 cells, FluxOR thallium flux fluorescence; zero = vehicle mean+3SD, 100% = vehicle-minus-blank window; AID 2282;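 active = signal rise of at least 3 SD above the untreated control mean, in both duplicate wells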;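 note: counter screen of KCNQ2 potentiator hits so any rise reflects channel-independent effects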
KCNQ1 sel pot: human KCNQ1 counter-target activity of KCNQ2 potentiators | shares compounds with KCNQ2 enhance | CHO KCNQ1 stable, FluxOR thallium flux fluorescence; beyond 3SD, as % of vehicle-control signal | activation over 3SD threshold, % at 10 µM | hit rate 28% among 1,200;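 active = fluorescence ratio rise of at least 3 SD of vehicle wells above their mean, in both replicate wells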;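 note: 0% = vehicle mean plus 3 SD and 100% = vehicle minus unstimulated blank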
KCNQ2 pot confirm: rat KCNQ2 channel potentiator confirmation; potentiation, less the hit threshold, % at 10 µM; hit rate 68% among 1,200; AID 2287; CHO-KCNQ2 cells, FluxOR thallium flux fluorescence; shares compounds with KCNQ2 enhance;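 active = fluorescence ratio rising 3 SD or more over the vehicle control mean in both replicates, plus primary screen hit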;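 note: peak minus minimum thallium fluorescence divided by baseline after K/Tl stimulus; 0% = vehicle mean plus 3 SD and 100% = vehicle minus unstimulated blank difference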
Kir2-1 sel: mouse Kir2.1 off-target activity of KCNQ2 potentiators; shares compounds with KCNQ2 enhance; HEK293 Kir2.1, FluxOR thallium flux fluorescence; hit rate 2% among 1,200; activity over 3SD threshold, % at 10 µM;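 active = fluorescence ratio rise of at least 3 SD above the vehicle-control mean, seen in both replicates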;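 note: 0% = vehicle mean plus 3 SD and 100% = vehicle minus no-stimulus blank window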
KCNQ2 W236L MoA: potentiates the retigabine-insensitive rat KCNQ2 W236L mutant channel; shares compounds with KCNQ2 enhance; CHO KCNQ2-W236L, automated patch clamp current; current increase over 3SD of negative controls (%), stronger effect = higher value, % at 25 µM; hit rate 10% among 940; AID 2558;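 active = current increase at least 3 SD of the untreated controls above them in both duplicate recordings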
Target sequence (O88943 whole entry W236L, looked up): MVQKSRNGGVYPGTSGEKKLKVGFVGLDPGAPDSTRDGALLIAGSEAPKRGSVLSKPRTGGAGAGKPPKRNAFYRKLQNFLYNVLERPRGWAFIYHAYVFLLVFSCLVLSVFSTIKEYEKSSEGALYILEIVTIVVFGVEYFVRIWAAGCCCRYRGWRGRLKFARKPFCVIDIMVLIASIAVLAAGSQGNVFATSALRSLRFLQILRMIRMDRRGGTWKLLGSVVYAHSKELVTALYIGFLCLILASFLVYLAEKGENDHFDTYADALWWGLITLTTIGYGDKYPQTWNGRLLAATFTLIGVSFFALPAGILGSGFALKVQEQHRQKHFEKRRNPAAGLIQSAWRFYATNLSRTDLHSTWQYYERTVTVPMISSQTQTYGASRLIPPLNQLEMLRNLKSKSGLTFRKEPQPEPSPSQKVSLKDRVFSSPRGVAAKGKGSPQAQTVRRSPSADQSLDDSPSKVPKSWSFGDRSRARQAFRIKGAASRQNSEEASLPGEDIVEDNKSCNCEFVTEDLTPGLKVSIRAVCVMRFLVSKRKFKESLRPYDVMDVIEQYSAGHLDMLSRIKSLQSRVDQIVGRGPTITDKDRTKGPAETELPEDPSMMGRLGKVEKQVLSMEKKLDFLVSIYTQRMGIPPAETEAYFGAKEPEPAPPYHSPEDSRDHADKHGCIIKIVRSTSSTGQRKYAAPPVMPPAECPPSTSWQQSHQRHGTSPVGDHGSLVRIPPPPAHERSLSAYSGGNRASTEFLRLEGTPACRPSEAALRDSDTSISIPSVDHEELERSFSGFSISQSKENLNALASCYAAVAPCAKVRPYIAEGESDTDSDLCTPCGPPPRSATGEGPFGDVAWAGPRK
* hit, by the source's call; i = inactive; . = not tested or not shown. This is a sample that favours compounds with a hit; in the whole collection about 1.6% have one here.

SMILES	KCNQ2 block	KCNQ2 enhance	Kir21 confirm	HEK293 ctr	others
COc1ccc(Nc2ccnc3ccccc23)cc1	i	2	14%*	i
CCc1csc(CNC(=O)C2CCC(=O)N(Cc3cccc(F)c3)C2)n1 (stereo not given)	i	0.68	.	.
CCC(C)c1ccc(NC(=O)c2ccco2)cc1 (stereo not given)	i	12*	i	i	CHO-K1 Tl ctr=26*;KCNQ1 sel pot=-10;KCNQ2 pot confirm=38*;Kir2-1 sel=-12;KCNQ2 W236L MoA=i
Cc1cccc(NC(=O)c2cnn(-c3ccccc3)c2C)c1C	i	.	.	.
O=C(COC(=O)c1cccs1)Nc1nnc(-c2ccccc2)o1	i	0.47	.	.
CCOc1ccc(N(CC(=O)NCCSCc2ccccc2)S(=O)(=O)c2ccccc2)cc1	i	.	.	.
OC1CCCN(Cc2ccc3ccc4cccc5ccc2c3c45)C1 (stereo not given)	i	.	48%*	i
Cc1ccc(NS(=O)(=O)c2ccc3c(c2)NC(=O)CCS3)c(C)c1	i	1.9	.	.
Cc1ccc(N(C(C)C(=O)N2CCCCC2)S(C)(=O)=O)cc1C (stereo not given)	i	0.99	.	.
Cc1cc(-c2nnc(SCC(=O)Nc3c(C)cccc3C)n2N)n[nH]1	i	1.1	.	.
CC(c1ccccc1)N(CCC(c1ccccc1)C1CCOC(C)(C)C1)C(=O)c1ccco1 (stereo not given)	i	.	.	.
O=C(Nc1ccccc1Cc1ccccc1)c1oc2ccccc2c1COc1ccccc1	i	.	.	.
CC(C)(c1ccccc1)c1ccc(OCCCNCCO)cc1	i	1	28%*	i
Oc1ccc(C2=NN(c3ccccc3)C(c3ccc(F)cc3)C2)cc1 (stereo not given)	i	12*	i	i	CHO-K1 Tl ctr=3.9*;KCNQ1 sel pot=-14;KCNQ2 pot confirm=-16;Kir2-1 sel=-25
Cc1c(C)c2ccc(OC(C)C(=O)NCCCN3CCOCC3)c(C)c2oc1=O (stereo not given)	i	0.08	.	.
CC(=O)NC(CC(=O)NC1CCCCCC1)c1ccccc1 (stereo not given)	i	1.4	.	.
CN(C)CCCN=Cc1c(O)n(Cc2ccc3c(c2)OCO3)c(=O)c2ccccc12	i	0.31	.	.
COc1ccc(C(=O)NNc2ccccc2)cc1	i	.	.	.
CC(NC(=S)NC1CCCCC1)c1ccc(C(C)(C)C)cc1 (stereo not given)	i	9.9*	i	i	CHO-K1 Tl ctr=-6;KCNQ1 sel pot=-18;KCNQ2 pot confirm=16*;Kir2-1 sel=-34;KCNQ2 W236L MoA=i
CCSC1=C(C#N)C(c2cccs2)C(C(=O)OC)=C(C)N1 (stereo not given)	i	1.4	.	.
Brc1nnc2n1-c1ccccc1Sc1ccccc1-2	i	1.9	28%*	66%*
O=C(CCC(=O)N1CCOc2ccc(Cl)cc21)NCCCN1CCC(Cc2ccccc2)CC1	i	.	i	i
CCc1nnc(NC(=O)CN2CCCC(C)C2)s1 (stereo not given)	i	.	.	.
O=C(c1ccc(N2CCOCC2)c([N+](=O)[O-])c1)N1CCCC(C(F)(F)F)C1 (stereo not given)	i	.	.	.
CCN(CC)c1ccc(NC(=S)NC(=O)c2ccco2)cc1	i	11*	i	204%*	CHO-K1 Tl ctr=-14;KCNQ1 sel pot=-18;KCNQ2 pot confirm=28*;Kir2-1 sel=-29;KCNQ2 W236L MoA=i
SMILES	KCNQ2 block	KCNQ2 enhance	Kir21 confirm	HEK293 ctr	others
CCc1nc(SCC(=O)c2ccc(Cl)s2)c2oc3ccccc3c2n1	i	10*	i	i	CHO-K1 Tl ctr=-11;KCNQ1 sel pot=54*;KCNQ2 pot confirm=-17;Kir2-1 sel=-37
CC1CCCC(NC(=O)Cc2ccc(Br)cc2)C1C (stereo not given)	i	5.5*	i	i	CHO-K1 Tl ctr=49*;KCNQ1 sel pot=1.4*;KCNQ2 pot confirm=3.0*;Kir2-1 sel=-12;KCNQ2 W236L MoA=i
Cc1ccccc1C(=O)c1cccn1CC(=O)NCc1ccccc1Cl	i	.	.	.
COc1ccc(OC)c2nc3c(cc12)CCC3	i	1.5	.	.
CC(O)CNc1nc2sc3c(c2c(=O)n1Cc1ccco1)CCCCC3 (stereo not given)	i	1	.	.
CC(C)NS(=O)(=O)c1ccc(OCC(=O)Nc2ccc(F)cc2F)cc1	i	0.02	.	.
Nc1c(Cl)cc(-c2csc(N3CCCC3c3nc4cc(Cl)c(N5CCCCC5)cc4n3CCCO)n2)cc1Cl (stereo not given)	i	20*	i	i	CHO-K1 Tl ctr=-13;KCNQ1 sel pot=-50;KCNQ2 pot confirm=38*;Kir2-1 sel=-23;KCNQ2 W236L MoA=i
O=c1[nH]cc(N=Cc2cc(Cl)cc(Cl)c2O)c(=O)[nH]1	i	8.3*	i	i	CHO-K1 Tl ctr=15*;KCNQ1 sel pot=18*;KCNQ2 pot confirm=24*;Kir2-1 sel=-12;KCNQ2 W236L MoA=i
COc1ccc2nccc(/C=C/c3ccnc4ccc(OC)cc34)c2c1	i	.	.	.
O=S(=O)(c1ccccc1Cl)N1CCCC(c2nc(-c3cccnc3)no2)C1 (stereo not given)	i	0.89	.	.
Cc1ccc(S(=O)(=O)/N=C(\Sc2ccccc2)c2ccccc2)cc1	i	.	.	.
CCN(CC)CCn1c2c(c(SCC(=O)Nc3ccccc3Cl)nc1=O)CCC2	i	0.11	.	.
CC(=O)c1cc(F)ccc1OCC(=O)N1CCCc2ccccc21	i	.	54%*	i
OCCCn1c(C2CCCN2c2nc(-c3ccc(Cl)cc3)cs2)nc2cc(Cl)c(N3CCCCC3)cc21 (stereo not given)	i	8.1*	i	i	CHO-K1 Tl ctr=13*;KCNQ1 sel pot=-21;KCNQ2 pot confirm=8.9*;Kir2-1 sel=-26;KCNQ2 W236L MoA=i
CC(C)Cc1nnc(NC(=O)CCS(=O)(=O)c2ccc(Cl)cc2)s1	i	.	.	.
CC1(C)CC(=O)C(C(c2ccco2)C2C(=O)CC(C)(C)CC2=O)C(=O)C1	i	9.8*	i	74%*	CHO-K1 Tl ctr=-40;KCNQ1 sel pot=-16;KCNQ2 pot confirm=40*;Kir2-1 sel=-37;KCNQ2 W236L MoA=i
COc1cccc(OCCOc2ccc(/C=C3/SC(=S)NC3=O)cc2)c1	i	7.4*	i	i	CHO-K1 Tl ctr=-1;KCNQ1 sel pot=-12;KCNQ2 pot confirm=-6;Kir2-1 sel=-14
Cc1ccc(/C=C2\SC(N3CCCCC3)=NC2=O)cc1	i	0.15	.	.
CC1CCC(C(C)C)C(OC(=O)C[n+]2cc(-c3ccc(Cl)cc3)n3c2CCC3)C1 (stereo not given)	i	0.19	.	.
COc1ccccc1-n1ccnc(SCC(=O)NCCc2ccccc2)c1=O	i	0.08	.	.
Cc1nc(=S)n(-c2ccccc2)[nH]1	i	.	.	.
